Measurements: PubChem BioAssay AID651636 (Sanford-Burnham Center for Chemical Genomics, 2012)
“And” between values parts separate entries of the source, which are not always exact repeats. Equal entries are not always repeated. The campaign covered roughly 360,000 compounds. About 3,000 (0.83%) were called active. For the sample, actives were picked, then their nearest neighbours and some compounds at random. Unmarked numbers belong to inactive results. No stated cut-off is given here; in the data, active means inhibition above about 38%; inactive means the rest.

target: G-protein coupled receptor 183 (Homo sapiens) (UniProt P32249); assay: blockers of oxysterol-driven EBI2 arrestin signaling – cell-based, luminescence, 7a,25-OHC stimulation, uHTS, primary screen (AID 651636); conditions: EBI2 beta-arrestin recruitment, 7a,25-OHC stimulated, at 5 µM, active compounds read high;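 further: enzyme fragment complementation signal reports receptor beta-arrestin coupling in cells; 0% = agonist plus DMSO wells and 100% = wells without agonist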
Sequence (P32249 whole entry, looked up, the tested form may be a part): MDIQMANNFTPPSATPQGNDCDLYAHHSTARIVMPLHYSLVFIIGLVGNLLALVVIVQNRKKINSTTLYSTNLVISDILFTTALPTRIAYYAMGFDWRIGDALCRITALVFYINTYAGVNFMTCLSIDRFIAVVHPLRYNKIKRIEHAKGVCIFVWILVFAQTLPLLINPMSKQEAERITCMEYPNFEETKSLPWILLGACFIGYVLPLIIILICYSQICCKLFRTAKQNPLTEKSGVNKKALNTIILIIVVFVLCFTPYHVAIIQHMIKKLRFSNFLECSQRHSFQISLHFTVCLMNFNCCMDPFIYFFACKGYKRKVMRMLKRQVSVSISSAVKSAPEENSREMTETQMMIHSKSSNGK

Structure (SMILES) | inhibition
O=C(CCCC(=O)N(CC(=O)NC1CCCC1)Cc1ccccc1Cl)Nc1ccccn1 | -4.48%
CC(C)(C)C1CCC(=NNC(=O)c2ccc(Br)o2)CC1 (stereo not drawn) | -9.46%
O=C(Nc1cc2c3c(c1)CC(=O)N3CCC2)c1ccccc1F | -3.38%
O=C(COc1ccc(Cl)cc1)NCCSc1ccccc1 | 26.9%
N#Cc1ccc(C(c2nnnn2CCc2ccccc2)N2CCCCCC2)cc1 (stereo not drawn) | 50.2% (active)
C/C(=N/NC(=O)c1ccc(Br)o1)c1ccc(C)o1 | -2.5%
Cc1ccc(S(=O)(=O)N2[C@@H](c3cccc4ccccc34)C(C(=O)O)=C[C@H]2C(C)(C)C)cc1 | -1.04%
N#CCCCn1c(O)c(N=NC(=O)C(O)c2ccccc2)c2ccccc21 (stereo not drawn) | 10.8%
CC(Oc1ccc(Cl)cc1)C(=O)Nc1ncccn1 (stereo not drawn) | -3.28%
Cc1ccc2oc(=O)c3cnn(CC(=O)N4CCN(c5ccccn5)CC4)c3c2c1 | 14.3%
Cc1ccc(O/C=C2\OC(=O)c3ccccc32)cc1 | 55.5% (active)
COc1ccc(OC)c(/C=C/C(=O)c2ccc3c(c2)OCO3)c1 | 8.22%
CN1CCc2ccccc2C1Cc1ccccc1NC(=O)c1sc2ccccc2c1Cl (stereo not drawn) | 65.6% (active)
CC(C)C(=O)N1CCN(CCN=CC2=C(O)CC(c3ccco3)CC2=O)CC1 (stereo not drawn) | -2.69% and -8.63%
COc1ccc(-c2cn(-c3ccc(OC)cc3)c(=S)[nH]2)cc1 | 86.5% (active)
CC(C)CC1(C)NC(=O)N(CC(=O)Nc2ccc3c(c2)OCCO3)C1=O (stereo not drawn) | 10.5%
NC(=O)C1(N2CCCCC2)CCN(C2CC(=O)N(Cc3ccc(N4CCCC4=O)cc3)C2=O)CC1 (stereo not drawn) | -18.3%
Cc1cccn2c(=O)c(/C=C(\C#N)S(=O)(=O)c3ccc(Cl)cc3)c(N3CCC(C(N)=O)CC3)nc12 | -5.33%
CCc1ccc(Nc2ncc3c(n2)CC(c2ccco2)CC3=O)cc1 (stereo not drawn) | 14.2%
Cc1ccc(NS(=O)(=O)c2ccc3c(c2)NC(=O)CO3)cc1 | -3%
CC(C)(C)OC(=O)C[C@@H]1C/C=C\C[C@@H](CC(=O)N[C@@H](CO)Cc2ccccc2)C(=O)N2CCC[C@H]2COC1=O | 1.7%
O=C(NCc1ccc(Cl)cc1)c1cc(=O)nc2sc(-c3ccccc3)nn12 | 49.6% (active)

Structure (SMILES) | inhibition
Cc1ccc(S(=O)(=O)NCCSC(C)(C)C)cc1 | -0.527%
CCCCn1nnnc1C(c1cc2ccccc2o1)N(C)Cc1ccc(Cl)c(Cl)c1 (stereo not drawn) | 15.8%
Cc1cccc(C(=O)NNC(=O)CSc2nnc(C(C)C)n2C)c1 | 2.91%
[O-][n+]1onc2c1CCc1[nH]c(-c3ccccc3)nc1-2 | 3.97%
Cc1ccccc1C(=O)NCC(c1ccco1)N1CCc2ccccc21 (stereo not drawn) | 6.76%
COc1cccc(-c2ccc3c(c2)N(Cc2ccccc2OC)C(=O)C(C)S3)c1 (stereo not drawn) | 27.4%
O=C(C(c1ccccc1)c1ccccc1)N1CCN(CC(O)COc2ccccc2)CC1 (stereo not drawn) | 53.5% (active)
CC(=O)c1ccc(S(=O)(=O)N2CCC(Oc3ccc(-n4cnnn4)cc3)CC2)cc1 | 2.61%
CCCCN1CC(CO)Oc2cccc(F)c2S1(=O)=O (stereo not drawn) | -9.52%
CC1(c2nnc(Cc3ccccc3)o2)CC(c2ccccc2F)=NO1 (stereo not drawn) | -4.25%
O=C(C1CCN(S(=O)(=O)c2cnc[nH]2)CC1)N1CCN(Cc2ccc3c(c2)OCO3)CC1 | -0.0388%
COc1ccccc1N1CCN(C(=O)C2Cc3ccccc3CN2C(=O)c2ccco2)CC1 (stereo not drawn) | 7.65%
CSc1ccc(Cl)c(C(=O)OCC(=O)N2CCNC2=O)c1 | 5.05%
Cc1cccc(N2CCN(C(=O)/C=C/c3ccco3)CC2)c1C | 33%
CCCc1cc(=O)[nH]c(SCc2ccc(C#N)cc2)n1 | -20.6%
CC[C@]1(C(=O)OC)[C@H]2C(=O)N(Cc3ccccc3)C(=O)[C@H]2[C@H]2CN=C(SCc3ccc(Cl)cc3)N21 | 19.5%
O=C(CN1CCN(S(=O)(=O)c2ccc(Cl)s2)CC1)N1CCCCC1 | -6.5%
COC(=O)[C@H](CC(C)C)NC(=O)N1CCCCC1C (stereo partly drawn) | -4.31%
c1ccc(CN2CCC(N=C3NN=C(c4ccc5c(c4)OCCO5)CS3)CC2)cc1 | 6.66%
CC(C)NC(=O)NNc1c(Cl)cncc1Cl | 1.07%
CCN(CC)CCNc1nc(-c2ccc(OC(F)F)cc2)c(C)s1 | 7.54%
Cc1onc(-c2ccccc2Cl)c1C(=O)N(Cc1ccc(N(C)C)cc1)C(C)C | 1.77%

Structure (SMILES) | inhibition
COc1cccc(NC(=O)Cn2c3ccccc3c3nc4n(c(=O)c32)CCS4)c1 | 62% (active)
CC(=O)NC12CC3CC(C1)CC(C(=O)N1CCN(C(=O)c4ccco4)CC1)(C3)C2 | 1.98%
O=C(NCCS(=O)(=O)N1CCN(c2ccccc2)CC1)c1cc(=O)c2ccccc2o1 | 5.68%
Cc1sc(NC(=O)C2C3CCC(O3)C2C(=O)O)c(C(=O)OC(C)C)c1-c1ccc(Cl)cc1 (stereo not drawn) | 2.12%
O=C(/C=C/c1cccc(C(F)(F)F)c1)N1CCN(c2ccccn2)CC1 | 55% (active)
O=C(c1ccc(CS(=O)(=O)c2ccccc2)o1)N1CCN(c2ccccc2)CC1 | -5.95%
CC(C)C[C@@H]1COc2cc(N3CCC[C@@H]3CO)ccc2S(=O)(=O)N1 | -0.978%
CS(=O)(=O)N1CCc2nc(-c3ccccc3)sc2C1 | 1.2%
CCN1CCN(C(=O)N(Cc2ccc(Cl)cc2)S(=O)(=O)c2ccc(C)cc2)CC1 | -6.18%
O=C(CSc1ccccn1)N1CCN(S(=O)(=O)c2ccc(Cl)cc2)CC1 | 1.72%
COc1cc2c(cc1NC(=O)CN1CCN(S(=O)(=O)c3ccc(F)cc3)CC1)oc1ccccc12 | 3.04%
Cc1ccc(S(=O)(=O)N2CCN(C(=O)CSc3cc(C)ccc3C)CC2)c(C)c1 | 64.3% (active)
CCn1c(C)c(C)c2cc(C(=O)N3CCN(c4cccc(C)c4C)CC3)ccc21 | 15.1%
Cc1ccc(S(=O)(=O)N2CC3C(=O)C[C@@H](c4ccccc4Cl)N(S(=O)(=O)c4ccc(C)cc4)C3CC2c2ccccc2)cc1 (stereo partly drawn) | 17%
CCOC(=O)C1=NN(c2ccc(Cl)cc2)/C(=C/C2=NCCc3cc(OC)c(OC)cc32)S1 | 6.84%
O=C(Nc1ncc2c(n1)CC(c1ccco1)CC2=O)c1ccc(Cl)cc1 (stereo not drawn) | 41.8% (active)
O=C(COc1ccc(Cl)cc1)N1CCN(S(=O)(=O)c2ccc(Cl)cc2)CC1 | 89.2% (active)
O=C(CNC(=O)c1ccccc1Br)NCCSc1ccc(Br)cc1 | 22%
C/C=C/C=C/C(=O)OCC(=O)Nc1ccc(Cl)cc1 | 1.78%
CCN(CC)c1ccc(/C=N/Nc2nc(C)cc(C)n2)c(O)c1 | 42.4% (active)
COc1ccccc1C(=O)N1C(CC(=O)Nc2ccccc2C)C(=O)NC2CCCCC21 (stereo not drawn) | 3.5%
N#CC1=C(SCc2ccc(C#N)cc2)N=C(N)C(c2nc(-c3ccccc3)cs2)C12CCCCC2 (stereo not drawn) | 15.1%

Structure (SMILES) | inhibition
CO/N=C(/CS(=O)(=O)c1ccc(Br)cc1)c1ccc(OC)cc1 | 2.11%
Cc1ccc(-c2c(C)n([O-])c3c([n+]2=O)CCC3)cc1 | 0.406%
O=C(CCc1ccccc1)NNC(=O)COc1ccc(Cl)cc1 | 38.4% (active)
Cc1cccc(NC(=O)CN2CCCN(S(=O)(=O)c3ccc(Br)s3)CC2)c1 | 3.9%
CCOC(=O)/C=C/CN(C(=O)OC(C)(C)C)S(=O)(=O)N1CC=CC1 | 0.259%
O=C(CC1SC(N2CCCC2)=NC1=O)Nc1ccc(C(=O)NCCc2ccc(F)cc2)cc1 (stereo not drawn) | -2.4%
CN1CCN(c2ccccc2NC(=O)COc2ccc(C3CCCCC3)cc2)CC1 | 22.8%
COc1ccccc1CC1(C)C(=O)Nc2ccc(OC(F)(F)F)cc21 (stereo not drawn) | 3.59%
CC(NC(=S)NC1CCCCC1)C(c1ccccc1)N1CCOCC1 (stereo not drawn) | -1.91%
COc1ccccc1N1CCN(c2nc(C)cc(=O)[nH]2)CC1 | -15.3%
COc1ccc(CNC(=O)CN(c2ccc(OC)c(Cl)c2)S(=O)(=O)c2ccc(C)cc2)cc1 | 42% (active)
COc1cc(/C=C(\C#N)C(=O)Nc2ccc3ccccc3c2)c([N+](=O)[O-])cc1OC | 49.6% (active)
O=C(CSCc1ccc([N+](=O)[O-])cc1)NCCSCc1ccccc1 | 3.17%
Cc1nnnn1/C(=C\c1ccccc1)C(=O)OCC(=O)N1CC2(C)CC1CC(C)(C)C2 (stereo not drawn) | 31.6%
Cc1ccc(S(=O)(=O)N2[C@@H](Cc3ccccc3)CO[C@H]2CC(=O)OCc2ccccc2)cc1 | 23%
COc1ccc(CN(Cc2ccco2)S(=O)(=O)c2ccc(S(=O)(=O)N3CCCC3)cc2)cc1 | -7.47%
Cc1ccc(C(=O)N2CCCc3ccccc32)c(Cl)c1 | 10.8%
CC1CCCCC1NC(=O)/C(C#N)=C/C=C/c1ccccc1[N+](=O)[O-] (stereo not drawn) | 8.62%
CCOc1ccc(C(C)=O)cc1COC(=O)c1cnc(Cl)c(Cl)c1 | 43.3% (active)
COc1ccc(S(=O)(=O)NCC(=O)NCc2cc(=O)n(C)c(=O)n2C)cc1F | 2.08%
Cc1cc(C)c(C#N)c(SCc2[nH]nc3c2C(c2ccccc2)C(C#N)=C(N)O3)n1 (stereo not drawn) | 63.3% (active)
O=C(COc1ccccc1)Nc1ccc(N2CCN(C(=O)c3cccs3)CC2)cc1 | 3.87%
